Measurements from PubChem BioAssay (NCI).
About 79,000 compounds went through this panel and 15% of them were active in at least one assay; those are over-represented in the sample as a whole. Activity calls are given as the source filed them. Cut-off read from the data, not from the text of the source: active = growth inhibition above about 70%; inactive = the rest.

Assay: NCI Yeast Anticancer Drug Screen. Data for the bub3 strain (AID 167)
Settings: S. cerevisiae bub3 mutant strain, stronger effect = higher value
Experimental: Growth inhibition of yeast strains with defined genetic alterations is measured as a screen for potential anti-cancer activity. Selected strains with alterations in DNA damage repair or cell cycle control were exposed to compounds and growth inhibition was measured relative to vehicle treated controls. The strain used in this assay is bub3

[1] = at 5.0 µM (retest, dose inferred, filed as 0.5)
[2] = at 50.0 µM (retest, dose inferred, filed as 5.0)

Measured: growth inhibition

Cc1ccc(N(C=O)c2c([N+](=O)[O-])cc([N+](=O)[O-])c3c2=[N+]([O-])CN=3)cc1
inactive: at 1.2 µM -1% | at 3.7 µM 5% | [1] 38% | at 11.0 µM 19% | at 50.0 µM 11%
active: at 33.0 µM 72% | [2] 98% | at 100.0 µM 97%

O=S(=O)(CCC[C@H]1[C@@H](CCOCc2ccccc2)C2CCCN1O2)c1ccccc1 (stereo not given in full)
inactive: at 1.2 µM 1% | at 3.7 µM 2% | [1] 22% | at 11.0 µM 2% | at 33.0 µM 6% | [2] 10% | at 50.0 µM -12.1% | at 100.0 µM 12%

CCN(CC)c1cccc(Nc2nc3ccccc3s2)c1
inactive: at 1.2 µM 0% | at 3.7 µM -1% | [1] 32% | at 11.0 µM 5% | at 33.0 µM 14% | at 100.0 µM 30%
active: [2] 83% | at 50.0 µM 89.8%

COc1ccc(/C=C2\CCc3ccccc3C2=O)cc1OC
inactive: at 1.2 µM 24% | at 3.7 µM 29% | [1] 25% | at 11.0 µM 51%
active: at 33.0 µM 76% | [2] 95% | at 50.0 µM 87.6% | at 100.0 µM 94%

Cc1cc(NCCCN(C)C)c2ccc3c(ccc4c(NCCCN(C)C)cc(C)nc43)c2n1
inactive: at 1.2 µM 1% | at 3.7 µM 11% | [1] 1% | at 11.0 µM 9% | at 33.0 µM 5% | [2] 31% | at 50.0 µM 11.3% | at 100.0 µM 22%
